Shown are actives, neighbours in structure and some others; about 0.92% of the full set was active somewhere.
RECQ1 helicase: qHTS Assay for Inhibitors of RecQ-Like Dna Helicase 1 (RECQ1). RECQ1 DNA unwinding, red fluorescence kinetic read. Potency, µM (titrated, usually from 57.3 µM), usual class: inhibitors. actives 0.54% (n = 240,000); note: nearly all actives have a fitted effect of over 30% in size
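50 nM RECQ1T1 preincubated 15 min with compound in Tris pH 8.0 buffer with MgCl2, DTT, Tween-20 and 2.5 ug/ml poly(dI-dC); started with 200 nM TAMRA/BHQ-2 forked duplex and 2 mM ATP. Unwinding read as fluorescence (525/598 nm), two reads 2 h apart.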
TDP1 inh: qHTS Assay for Inhibitors of Tyrosyl-DNA Phosphodiesterase (TDP1); Tyrosyl-DNA phosphodiesterase 1 (Homo sapiens), Q9NUW8; recombinant TDP1, AlphaScreen DNA substrate cleavage; Potency, µM (series often up to 130 µM), hits mostly inhibitors; actives 0.28% (n = 350,000); AID 485290, 2010; note: nearly all actives have a fitted effect of over 40% in size
Target sequence (Q9NUW8 whole entry, looked up): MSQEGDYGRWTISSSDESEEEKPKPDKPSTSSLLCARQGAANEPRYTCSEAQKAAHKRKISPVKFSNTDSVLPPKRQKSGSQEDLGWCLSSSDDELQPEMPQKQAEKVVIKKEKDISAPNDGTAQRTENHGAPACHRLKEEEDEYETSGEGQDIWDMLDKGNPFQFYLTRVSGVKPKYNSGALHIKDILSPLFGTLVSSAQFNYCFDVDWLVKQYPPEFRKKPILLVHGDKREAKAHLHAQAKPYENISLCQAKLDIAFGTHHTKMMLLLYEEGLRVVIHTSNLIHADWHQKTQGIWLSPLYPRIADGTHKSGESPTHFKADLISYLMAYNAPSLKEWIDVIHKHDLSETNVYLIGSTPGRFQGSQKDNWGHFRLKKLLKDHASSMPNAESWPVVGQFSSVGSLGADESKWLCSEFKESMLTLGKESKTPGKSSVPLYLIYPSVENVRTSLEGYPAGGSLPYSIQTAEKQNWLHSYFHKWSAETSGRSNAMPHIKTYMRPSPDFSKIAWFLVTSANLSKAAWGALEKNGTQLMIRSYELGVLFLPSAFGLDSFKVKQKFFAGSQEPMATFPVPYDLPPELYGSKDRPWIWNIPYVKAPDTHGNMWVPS
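AlphaScreen read-out: signal falls as enzyme removes the 3' tyrosine-FITC from a 5'-biotinylated DNA oligo (15 nM, 5 min, RT). Enzyme was E. coli-made recombinant Tdp1 at 1 nM, exposed to compound for 15 min beforehand; beads 10 ug/ml, 10 min.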
FEN1 inh: qHTS Assay for the Inhibitors of Human Flap endonuclease 1 (FEN1) | P39748 | Recombinant FEN1 flap cleavage, fluorescence, 15 min | Potency, µM (top dose mostly 114 µM), most hits filed as inhibitors | actives 0.35% (n = 390,000) | AID 588795, 2011; note: nearly all actives have a fitted effect of over 65% in size
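Potency values derive from four-parameter Hill fits of normalized qHTS data. The reaction used 10 nM FEN1 preincubated 15 min at room temperature with compound, then 50 nM DNA substrate, read at 0 and 15 min.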
BLM helicase inh: qHTS Assay for Inhibitors of Bloom's syndrome helicase (BLM). actives 0.2% (n = 350,000). Potency, µM (series often up to 56.1 µM), most hits filed as inhibitors. recombinant BLM DNA unwinding, fluorescence dequenching; note: nearly all actives have a fitted effect of over 35% in size
APEX1 inh: qHTS Assay for Inhibitors of the Human Apurinic/apyrimidinic Endonuclease 1 (APE1); actives 0.35% (n = 350,000); recombinant APE1, TAMRA/BHQ-2 abasic DNA cleavage fluorescence; DNA repair nuclease/redox regulator APEX1 (Homo sapiens), P27695; Potency, µM (series often up to 65.8 µM), actives largely listed as inhibitors; note: nearly all actives have a fitted effect of over 55% in size
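Incision of a quenched TAMRA/BHQ-2 THF abasic-site duplex (50 nM) by 0.75 nM APE1, after 15 min compound preincubation, measured as fluorescence increase over three 60 s reads. Values normalized to buffer, DMSO and NSC13755 control wells.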
Each line names hits and unclear results; the compound was inactive in the other large screens. Calls come from the whole dose curve; as a rule, active = well fitted curve in the direction sought with a large enough effect; inconclusive = small, poorly fitted or top-dose-only effect, or another doubt; inactive = no such curve, though single readings can be large; an effect the other way counts as inactive or inconclusive.

N=C1CCC(=N)c2c1c(O)c1ccccc1c2O	RECQ1 helicase inconclusive, FEN1 inh 40µM, BLM helicase inh 32µM, APEX1 inh inconclusive
CC(C)C[C@@H](CC(=O)N[C@H](CC(=O)N[C@@H]1CCNC[C@H]1C(=O)N[C@H](CC(=O)N[C@@H](CCC(=O)O)CC(=O)O)Cc1ccccc1)C(C)C)NC(=O)[C@@H]1CCCC[C@H]1N	none (no result: FEN1 inh)
O=c1c2nc(Br)n([C@@H]3O[C@@H]4CO[P@@](O)(=S)O[C@H]4[C@H]3O)c2nc2[nH]c(-c3ccccc3)cn12	TDP1 inh 22µM, APEX1 inh 13µM (no result: FEN1 inh)
Cc1ccc(NC(=S)c2nc3ccccc3[nH]2)c(C)c1	RECQ1 helicase 4.47µM
COc1cc(/C=C2/SC(=S)N(CC(=O)O)C2=O)ccc1OCC(=O)Nc1ccc(C)c(C)c1	TDP1 inh 12.6µM, BLM helicase inh inconclusive, APEX1 inh 4.74µM (no result: RECQ1 helicase, FEN1 inh)
CSc1nc(N)c2ncn([C@@H]3O[C@H](COP(=O)(O)OP(=O)(O)OP(=O)(O)O)[C@H](O)[C@H]3O)c2n1	none (no result: FEN1 inh, BLM helicase inh)
Cc1cccc(CSCCNC(=O)C2CCN(S(=O)(=O)Cc3ccccc3)CC2)c1	none (no result: RECQ1 helicase, APEX1 inh)
Cc1cc(-c2ccc(S(=O)(=O)Nc3ccc(Cl)cc3C)cc2)on1	none (no result: RECQ1 helicase, APEX1 inh)
Cc1cnc(CNc2ncncc2-c2ccccc2C(F)(F)F)cn1	TDP1 inh 39.8µM (no result: FEN1 inh)
CCc1ccc2c(c1)c(=O)c(C(=O)c1ccccc1)cn2CC(=O)Nc1ccc(C)c(Cl)c1	none (no result: RECQ1 helicase, APEX1 inh)
CCc1cccc(C)c1NC(=O)C1CCN(S(=O)(=O)c2cccc3nonc23)CC1	FEN1 inh 89µM (no result: RECQ1 helicase, APEX1 inh)
CCC1C(=O)CC2CCN3C(=O)CCC1C23 (configuration not stated)	none
O=C(NCc1ccco1)C(=O)NCC1OCCN1S(=O)(=O)c1ccc(F)cc1 (configuration not stated)	none
Cc1ccccc1-c1nn[nH]n1	none
CCCN1CNc2c(c(=O)[nH]c(=S)n2CCc2cc(Cl)ccc2Cl)C1	none (no result: RECQ1 helicase, BLM helicase inh, APEX1 inh)
COc1cccc(/C=N/NC(=O)c2c(C)nc3ccc(Br)cn23)c1O	TDP1 inh 56.2µM
COc1cc(N2C(=O)C=CC2=O)ccc1N1C(=O)C=CC1=O	FEN1 inh 50µM (no result: RECQ1 helicase, TDP1 inh, BLM helicase inh, APEX1 inh)
O=C(O)c1cccc(-c2ccc(/C=C3/SC(=Nc4ccccc4)N(Cc4cccnc4)C3=O)o2)c1	FEN1 inh inconclusive, APEX1 inh 7.52µM (no result: RECQ1 helicase, TDP1 inh)
CC(=O)c1ccc(NC(=O)c2noc3c2CCC3)cc1	RECQ1 helicase inconclusive, TDP1 inh 25µM, APEX1 inh inconclusive
Cc1ccnc2c1ccc1c(C)ccnc12	FEN1 inh 25.1µM (no result: RECQ1 helicase, BLM helicase inh)
CC[C@H](C)[C@H](NC(=O)[C@@H](NC(=O)[C@@H](NC(=O)[C@H](CCC(=O)O)NC(=O)[C@H](CCC(=O)O)NC(=O)[C@H](CCC(=O)O)NC(=O)[C@H](C)NC(=O)[C@@H](N)CC(C)C)C(C)C)C(C)C)C(=O)N[C@@H](CCCNC(=N)N)C(=O)N[C@@H](CO)C(=O)N[C@@H](C)C(=O)N[C@@H](CC(N)=O)C(=O)N[C@@H](Cc1ccccc1)C(=O)N[C@H](C(=O)N[C@@H](CC(=O)O)C(=O)N[C@@H](CC(N)=O)C(=O)O)[C@@H](C)O	none (no result: FEN1 inh)
O=C1c2c(O)cc(O)cc2O[C@H](c2ccc(O)c(O)c2)C1O (some centres not stated)	RECQ1 helicase 14µM, APEX1 inh inconclusive (no result: FEN1 inh)
COc1ccc(-c2ccc(/C=N/NC(=O)c3cccnc3)o2)c([N+](=O)[O-])c1	RECQ1 helicase 4µM, APEX1 inh inconclusive (no result: TDP1 inh)
CC(=O)c1cccc(NC(=O)c2cc(-c3ccco3)nc3ccccc23)c1	none (no result: RECQ1 helicase, TDP1 inh)
COc1ccc(CCn2c(C)nc3c(c(=O)c4ccccc4n3C)c2=O)cc1	FEN1 inh 50µM
O=C(CCCCCCCC(=O)NNC(=O)Nc1ccccc1)NNC(=O)Nc1ccccc1	BLM helicase inh 28.2µM
O=C(OC1CCOC1=O)c1ccc(Cl)c(S(=O)(=O)N2CCOCC2)c1 (configuration not stated)	TDP1 inh 28.2µM, APEX1 inh inconclusive (no result: RECQ1 helicase, BLM helicase inh)
CCc1cc(C(=O)/C=C/c2cc3c(cc2C)OCCO3)c(O)cc1O	none (no result: RECQ1 helicase, TDP1 inh, BLM helicase inh, APEX1 inh)
CCc1ccc(N2C(=O)N(CC(=O)C(C)(C)C)c3ccccc3S2(=O)=O)cc1	none (no result: RECQ1 helicase, APEX1 inh)
CC1=NN(c2ccccc2)C(=O)C1/C=C1\NC(=S)NC1=O (configuration not stated)	FEN1 inh 79µM
CC(C)CCOc1ccc(C(CC(N)=O)C(=O)O)cc1 (configuration not stated)	none
NC(C(=O)O)c1nn[nH]n1 (configuration not stated)	none
CC(C)C[C@H](NC(=O)[C@@H]1CCCN1C(=O)[C@H](CO)NC(=O)[C@H](Cc1ccccc1)NC(=O)CNC(=O)[C@@H]1CCCN1C(=O)[C@@H]1CCCN1C(=O)[C@@H](N)CCCN=C(N)N)C(=O)O	APEX1 inh 0.501µM (no result: FEN1 inh)
COc1ccc(C2c3c(ncn(CCCN4CCOCC4)c3=N)Oc3ccc4ccccc4c32)cc1OC (configuration not stated)	FEN1 inh inconclusive
CC(C)C[C@H](NC(=O)CNC(=O)[C@H](C)NC(=O)[C@H](CC(C)C)NC(=O)[C@H](CCCNC(=N)N)NC(=O)[C@H](Cc1cnc[nH]1)NC(=O)[C@@H](NC(=O)[C@@H](N)C(C)C)[C@@H](C)O)C(=O)N[C@@H](CC(C)C)C(=O)N[C@@H](CO)C(=O)N[C@@H](CCCNC(=N)N)C(=O)N[C@@H](CO)C(=O)NCC(=O)NCC(=O)N[C@H](C(=O)N[C@H](C(=O)N[C@@H](CCCCN)C(=O)N[C@@H](CC(N)=O)C(=O)N[C@@H](CC(N)=O)C(=O)N[C@@H](Cc1ccccc1)C(=O)N[C@H](C(=O)N1CCC[C@H]1C(=O)N[C@H](C(=O)N[C@@H](CC(N)=O)C(=O)N[C@H](C(=O)NCC(=O)N[C@@H](CO)C(=O)N[C@@H](CCCCN)C(=O)N[C@@H](C)C(=O)N[C@@H](Cc1ccccc1)C(N)=O)C(C)C)[C@@H](C)O)C(C)C)C(C)C)C(C)C	none (no result: FEN1 inh)
CCN(CC)C(=O)COc1ccc2c(-c3ccc(OC)cc3)cc(=O)oc2c1	TDP1 inh 79.4µM (no result: RECQ1 helicase)
COc1ccc(S(=O)(=O)NCCC(=O)NC2CCCCC2C)cc1[N+](=O)[O-] (configuration not stated)	TDP1 inh 17.8µM, APEX1 inh inconclusive (no result: RECQ1 helicase, BLM helicase inh)
COc1cccc(/C=C2/Sc3ccc(C(=O)NCCN4CCCCCC4)cc3NC2=O)c1	FEN1 inh 50µM (no result: RECQ1 helicase)
O=c1oc2cc(O)ccc2c2oc3cc(O)ccc3c12	RECQ1 helicase 32µM, FEN1 inh 40µM, BLM helicase inh inconclusive, APEX1 inh inconclusive
O=C(O)c1cc(-c2ccco2)nc2cc3ccccc3cc12	RECQ1 helicase 28.2µM, APEX1 inh inconclusive (no result: TDP1 inh)
O=C(N[C@@H]1C/C=C\C[C@@H](CC(=O)N(CCO)Cc2ccccc2)C(=O)NCCOC1=O)OCC1c2ccccc2-c2ccccc21	APEX1 inh 24µM (no result: RECQ1 helicase, BLM helicase inh)
COc1ccc(C2Nc3cccc4cccc(c34)N2)cc1Br	none (no result: RECQ1 helicase, TDP1 inh)
Cc1ccc(NC(=O)N2CCN(c3cc(-c4noc(C)n4)ccc3C)CC2)c(F)c1	none (no result: RECQ1 helicase, APEX1 inh)
CC(=O)Nc1ccc(NC(=S)NC(=O)/C=C/c2ccco2)cc1	FEN1 inh 50.1µM (no result: RECQ1 helicase, TDP1 inh)

Screens from PubChem.
